Hits are enriched below; roughly 5.7% of the tested compounds scored in any of these assays.
NPSR antag: qHTS Assay for Antagonists of the Neuropeptide S Receptor: cAMP Signal Transduction | CHO-NPSR cells, cAMP TR-FRET, antagonist mode | Potency, µM (doses to about 38.3 µM), inactives show at the highest dose activity change, negative = inhibition, hits mostly inhibitors | 1% of 220,000 active; also: nearly all actives have a fitted effect of over 50% in size
Target sequence (Q6W5P4 whole entry, looked up): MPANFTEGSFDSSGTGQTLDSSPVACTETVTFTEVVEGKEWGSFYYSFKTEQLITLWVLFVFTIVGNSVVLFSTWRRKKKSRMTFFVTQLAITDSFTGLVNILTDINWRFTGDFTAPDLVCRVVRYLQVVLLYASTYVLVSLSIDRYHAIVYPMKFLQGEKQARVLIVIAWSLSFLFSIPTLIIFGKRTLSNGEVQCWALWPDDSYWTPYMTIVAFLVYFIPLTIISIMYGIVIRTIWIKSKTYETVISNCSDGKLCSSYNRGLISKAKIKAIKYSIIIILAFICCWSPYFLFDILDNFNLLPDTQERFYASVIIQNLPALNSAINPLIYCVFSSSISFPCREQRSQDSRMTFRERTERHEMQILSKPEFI
RORgamma inh: qHTS for inhibitors of ROR gamma transcriptional activity | Nuclear receptor ROR-gamma (Mus musculus), P51450 | Drosophila S2 Gal4-RORgamma UAS-luciferase reporter, 20 h | Potency, µM (top dose mostly 53.6 µM), without a hit: at the highest dose activity change, negative = inhibition, actives largely listed as inhibitors | 5.4% of 310,000 active | AID 2551, 2010; also: nearly all actives have a fitted effect of over 60% in size
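Schneider cells (Drosophila), stable Gal4 DBD–ROR gamma + UAS-luc; 1 hr cmpd preincubation; Cu2+ induction 700 uM final; 20 hr ambient; luminescence.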
Gal4-VP16 FLuc: VP16 counterscreen qHTS for inhibitors of ROR gamma transcriptional activity; Drosophila S2 Gal4-VP16 UAS-luciferase, luminescence, 20 h; Potency, µM (top dose mostly 53.6 µM), without a hit: at the top dose activity, negative = inhibition, usual class: inhibitors; 3.5% of 310,000 active; AID 2546, 2010;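 also: Gal4-VP16 expression switched on by copper sulfate through the metallothionein promoter; nearly all actives have a fitted effect of over 50% in size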
B2AR arrestin: qHTS assay of beta-arrestin-biased ligands of beta2-adrenergic receptor; Beta-2 adrenergic receptor (Homo sapiens), P07550; beta-arrestin recruitment to beta2AR, cell-based reporter; Potency, µM (doses to about 46.1 µM), for inactives: at the highest dose activation, most hits filed as activators; 0.02% of 330,000 active; AID 492947, 2010;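 also: 0% = DMSO controls and full agonism = EC100 isoproterenol or metaproterenol; nearly all actives have a fitted effect of over 65% in size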
Numbers without * were called inactive; ? = inconclusive; . = not tested or not shown; ! = not active in a repeat; [ ] = another dose, or the depositor's remark. Calls follow the shape of the dose curve; as a rule, active = well fitted curve in the direction sought with a large enough effect; inconclusive = small, poorly fitted or top-dose-only effect, or another doubt; inactive = no such curve, though single readings can be large; an effect the other way counts as inactive or inconclusive. Unless noted, % is scaled to controls: 0 for no effect and ±100 for the full control effect; potency is read from the fitted curve at half-maximal effect.

SMILES | NPSR antag | RORgamma inh | Gal4-VP16 FLuc | B2AR arrestin
Cc1ccc(/C=N\NC(=O)c2cncc(Br)c2)o1 | -29% | 5µM* | ? | -1%
COc1ccc(NS(=O)(=O)c2cc(NC(=O)c3cccs3)ccc2N2CCCC2)cc1 | -21% | 19% | -7% | -1%
CC(C)COc1ccc(CNC(=S)NCc2ccccc2)cc1 | -21%[46.1 µM] | 7.1µM* | 18µM* | -1%
O=C(N[C@H]1CCCc2ccccc21)O[C@@H]1C(=O)c2cc(Br)ccc2O[C@H]1c1ccc2c(c1)OCO2 | . | 0% | 9% | .
COc1cccc(N2CCN(c3ncnc4c3[nH]c3ccc(F)cc34)CC2C)c1 (centres undefined) | 2.5µM* | ? | 7.1µM* | 0%
CC(C)CN1CCC(=O)N([C@H](CO)Cc2ccccc2)CC1 | . | -27% | -2% | -1%
Cc1cccc(C(=O)Nc2nnc(-c3ccncc3)o2)c1 | 1% | 3.2µM* | 2.8µM* | 4%
COc1ccc(NC(=O)c2cc3ccccc3cc2OC)cc1 | . | ? | 0% | 0%
COc1cccc(-c2nn(C)c3sc(C(=O)NCc4ccc(C)o4)cc23)c1 | ? | 8% | 20µM* | 8%
CC(C)NC(=S)N/N=C/c1ccc(N2CCOCC2)cc1 | 3% | 2.8µM* | 4.5µM* | 0%
CC[C@@H]1OC(=O)[C@@H](C)[C@H](O[C@H]2C[C@@](C)(OC)[C@@H](O)[C@H](C)O2)C(C)[C@H](O[C@H]2O[C@@H](C)C[C@@H](N(C)C)[C@@H]2O)[C@@](C)(O)C[C@H](C)C(=O)[C@@H](C)[C@H](O)[C@@]1(C)O (some centres undefined) | . | 14% | 4% | .
COc1ccc(CC(=O)Nc2cccc(S(=O)(=O)N3CCCCCC3)c2)cc1OC | 12% | -25% | 11µM* | -1%
Cn1c(=S)[nH]c2sc3c(c2c1=O)CCC(C(C)(C)C)C3 (centres undefined) | . | 0.32µM* | 1µM* | 0%
S=C(Nc1nc2c(s1)CCCC2)NC1CC1 | . | 1.3µM* | 1.8µM* | ?
CN(c1ccccc1)S(=O)(=O)c1ccc(C(=O)NCc2ccccn2)cc1 | -3% | ? | -7% | 0%
Cc1ccc(C(C)C)c(OCc2ccc(-c3nnco3)cc2)c1 | -12%[46.1 µM] | 4µM* | ? | 0%
Cc1sc2ncnc(NCC3COc4ccccc4O3)c2c1C (centres undefined) | 14% | ? | 1µM* | 0%
Cc1nnsc1S(=O)c1ccc(Cl)cc1 (centres undefined) | . | -22% | 3% | 0%
Cn1c(CSCc2ccc(Cl)c(Cl)c2)n[nH]c1=S | -1% | 5.6µM* | 4µM* | 0%
Fc1cc2nccnc2cc1N1CCSCC1 | 0%[46.1 µM] | 11% | 10% | 0%
CC(C)NC(=O)NC(=O)CSc1nnc(-c2c[nH]c3ccccc23)o1 | . | 2% | 3% | -1%
COc1cc2[nH]c(=S)nc(NCCc3ccc(C)cc3)c2cc1OC | ? | 0.89µM* | 6.3µM* | 0%
CN1C(=O)/C(=C/c2ccccc2OCc2ccccc2)NC1=S | -47% | 7.1µM* | ? | 0%
Oc1ccc(/C=N/n2c(-c3ccccc3)n[nH]c2=S)cc1Br | . | ? | -13% | 0%
COC(=O)C1=C[C@@H](C(=O)OC)C2C3=C(C(=O)[C@@]2(C)NC(=O)c2ccccc2)[C@H](C)n2c(=O)n(C)c(=O)n2[C@@H]3C1 (some centres undefined) | . | -9% | 8% | .
SMILES | NPSR antag | RORgamma inh | Gal4-VP16 FLuc | B2AR arrestin
O=C(COC(=O)CCN1C(=O)/C(=C\C=C\c2ccccc2)SC1=S)Nc1ccc(Br)cc1 | -36% | -40% | ? | 0%
Cc1c(C(=O)C(=O)NCCCn2ccnc2)c2ccccc2n1C | 9% | 5% | -4% | 0%
N#CCCn1c(=O)cnc2cnc(Nc3ccccc3)nc21 | . | ? | -7% | .
Cc1ccccc1OCC(=O)N/N=C/c1ccc([N+](=O)[O-])o1 | -2% | 2.5µM* | 11µM* | 0%
COC(=O)c1cccc(NC(=S)N2CCN(c3ccccc3F)CC2)c1 | 16% | 14µM* | 2% | -1%
C/C(=N\Nc1ccccc1)c1cccc(N)c1 | . | 16% | ? | 0%
Cc1nc2ccc(-c3nc4ccc(N)cc4[nH]3)cc2[nH]1 | 58% | 11µM* | 8.9µM* | 0%
CSc1ccccc1NC(=S)Nc1cccc(C(F)(F)F)c1 | -10%[46.1 µM] | -109% | ? | 0%
COc1ccccc1/C=C/C(=O)Nc1ccc2c(c1)OCCO2 | -4% | 1.6µM* | -24% | 0%
COCCn1c(SC(C)C(=O)Nc2ccc(N3CCOCC3)cc2)nnc1-c1ccncc1 (centres undefined) | . | . | . | 0%
CC(=O)OC(/C(O)=C(\C#N)c1nc2ccccc2[nH]1)c1ccccc1 (centres undefined) | -15%[46.1 µM] | 14µM* | ? | 0%
CCn1nnc2sc3c(c2c1=O)CCC(C)C3 (centres undefined) | 8%[46.1 µM] | 14% | -2% | 0%
CC1=C(C(=O)N2CCN(c3cc(C)ccc3C)CC2)C2(CCC(C)CC2)OC1=O (centres undefined) | -11% | 5% | -4% | 0%
COC(=O)[C@@H]1C[C@H]1[C@@H](NC(=O)Oc1ccc(F)cc1)c1ccccc1 | . | 29% | -5% | .
COc1cc(O)c2c(c1)oc(=O)c1c3cc(O)c(O)cc3oc21 | . | 13µM*! | ? | .
Cn1nc(C(C)(C)C)cc1C(=O)NCc1ccc2c(c1)OCO2 | . | -13% | 1µM* | -1%
COc1ccc(NC(=S)NC(=O)CC(C)C)c(OC)c1 | -27% | ? | ? | 0%
O=C(CCS(=O)(=O)c1ccc(F)cc1)Nc1nnc(-c2ccco2)o1 | . | . | . | 0%
CN1CCN(C(=O)/C=C/c2ccc([N+](=O)[O-])o2)CC1 | -18% | ? | ? | 7%
COc1cc(CC(=O)N/N=C/c2ccc([N+](=O)[O-])cc2)c([N+](=O)[O-])cc1OC | 3%[46.1 µM] | -6% | -10% | 0%
CCCCC/C=C\C/C=C\C=C\[C@@H](O)C/C=C\CCCC(=O)O | . | 11% | 5% | .
CCCCOC(OCCCC)[C@H](O)CSc1ccc2ccccc2c1 | . | 1%[10 µM] | -12%[10 µM] | .
c1csc(C2=NNC(=NC3CCCCC3)SC2)c1 | -5% | ? | -22% | 0%
Cc1[nH]n(-c2ccccc2)c(=O)c1N=Nc1ccc(Cl)cc1 | . | -20% | 7% | -1%
c1ccc2oc(-c3ccn[nH]3)cc2c1 | -11% | -34% | -16% | 0%
SMILES | NPSR antag | RORgamma inh | Gal4-VP16 FLuc | B2AR arrestin
Cc1ccc(S(=O)(=O)NC(=S)NC2CCCCC2)cc1 | 13% | 3.2µM* | 14µM* | 0%
CCOc1ccccc1N1CCN(Cc2cccc(OC)c2O)CC1 | -3%[46.1 µM] | -10% | 2% | 0%
C(=N\Nc1nc2ccccc2[nH]1)/c1ccncc1 | -27% | 15% | ? | 0%
O=C(Nc1nc(-c2ccc(Cl)cc2Cl)cs1)c1ccc(OCC2CCCO2)cc1 (centres undefined) | -24% | -37% | 18µM* | 0%
Cc1ccc2c(c1)c1ccc3c(c1n2C)C(=O)C=CC3=O | 7.9µM* | 11µM* | 11µM* | 3%
Cc1ccc(N2C(=S)N=C(Nc3ccccc3C)C23CCOC(C)(C)C3)cc1 (centres undefined) | ? | 4.5µM* | 13µM* | 0%
Cc1nn(-c2ccc(NC(=O)c3ccncc3)cc2)c(C)c1Cl | . | ? | 7.9µM* | 0%
CCn1c(C)nc2cc(C(=O)OC)ccc21 | 1% | 21% | 1% | 0%
